{
  "source": "PubChem BioAssay AID602124",
  "about": "(The Scripps Research Institute Molecular Screening Center, 2011)",
  "note": "Out of some 1,300 compounds screened, about 630 (48%) were called active. So high a share suggests a set chosen from earlier hits. Not all results are given here. Values without a mark were called inactive. Cut-off read from the data, not from the text of the source: active = inhibition above about 6.5%; inactive = the rest.",
  "data": [
    {"target": "Tyrosine-protein kinase ABL1 (Homo sapiens) + Ras and Rab interactor 1 (Homo sapiens) (UniProt P00519+Q13671)", "sequence (P00519 whole entry, looked up)": "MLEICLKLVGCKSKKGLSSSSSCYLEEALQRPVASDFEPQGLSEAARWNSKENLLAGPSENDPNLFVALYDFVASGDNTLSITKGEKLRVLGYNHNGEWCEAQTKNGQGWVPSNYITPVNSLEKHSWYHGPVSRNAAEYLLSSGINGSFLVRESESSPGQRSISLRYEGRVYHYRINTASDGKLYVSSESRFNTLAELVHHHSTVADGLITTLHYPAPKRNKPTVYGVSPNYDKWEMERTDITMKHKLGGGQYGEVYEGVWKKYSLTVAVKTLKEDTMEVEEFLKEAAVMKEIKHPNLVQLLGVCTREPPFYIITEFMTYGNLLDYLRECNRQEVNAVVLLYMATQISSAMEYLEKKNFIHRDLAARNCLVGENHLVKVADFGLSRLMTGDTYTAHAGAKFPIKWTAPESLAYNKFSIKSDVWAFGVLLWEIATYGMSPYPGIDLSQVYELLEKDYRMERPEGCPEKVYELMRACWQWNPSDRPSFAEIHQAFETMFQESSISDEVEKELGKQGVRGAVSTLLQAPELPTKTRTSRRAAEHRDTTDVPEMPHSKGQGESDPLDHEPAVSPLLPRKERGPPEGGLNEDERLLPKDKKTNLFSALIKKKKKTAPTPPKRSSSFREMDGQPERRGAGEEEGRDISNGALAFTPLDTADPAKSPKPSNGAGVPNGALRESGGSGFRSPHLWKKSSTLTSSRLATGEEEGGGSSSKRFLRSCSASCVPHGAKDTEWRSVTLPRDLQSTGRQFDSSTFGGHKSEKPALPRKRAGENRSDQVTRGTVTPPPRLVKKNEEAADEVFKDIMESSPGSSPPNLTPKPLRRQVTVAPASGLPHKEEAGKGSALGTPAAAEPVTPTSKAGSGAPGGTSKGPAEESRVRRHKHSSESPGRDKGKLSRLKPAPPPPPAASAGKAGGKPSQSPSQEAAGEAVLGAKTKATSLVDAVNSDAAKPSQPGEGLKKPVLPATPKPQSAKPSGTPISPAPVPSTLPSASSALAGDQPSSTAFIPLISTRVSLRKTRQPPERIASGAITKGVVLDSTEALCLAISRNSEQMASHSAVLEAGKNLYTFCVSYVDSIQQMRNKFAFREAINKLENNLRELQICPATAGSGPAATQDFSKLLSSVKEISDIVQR", "sequence (Q13671 whole entry, looked up)": "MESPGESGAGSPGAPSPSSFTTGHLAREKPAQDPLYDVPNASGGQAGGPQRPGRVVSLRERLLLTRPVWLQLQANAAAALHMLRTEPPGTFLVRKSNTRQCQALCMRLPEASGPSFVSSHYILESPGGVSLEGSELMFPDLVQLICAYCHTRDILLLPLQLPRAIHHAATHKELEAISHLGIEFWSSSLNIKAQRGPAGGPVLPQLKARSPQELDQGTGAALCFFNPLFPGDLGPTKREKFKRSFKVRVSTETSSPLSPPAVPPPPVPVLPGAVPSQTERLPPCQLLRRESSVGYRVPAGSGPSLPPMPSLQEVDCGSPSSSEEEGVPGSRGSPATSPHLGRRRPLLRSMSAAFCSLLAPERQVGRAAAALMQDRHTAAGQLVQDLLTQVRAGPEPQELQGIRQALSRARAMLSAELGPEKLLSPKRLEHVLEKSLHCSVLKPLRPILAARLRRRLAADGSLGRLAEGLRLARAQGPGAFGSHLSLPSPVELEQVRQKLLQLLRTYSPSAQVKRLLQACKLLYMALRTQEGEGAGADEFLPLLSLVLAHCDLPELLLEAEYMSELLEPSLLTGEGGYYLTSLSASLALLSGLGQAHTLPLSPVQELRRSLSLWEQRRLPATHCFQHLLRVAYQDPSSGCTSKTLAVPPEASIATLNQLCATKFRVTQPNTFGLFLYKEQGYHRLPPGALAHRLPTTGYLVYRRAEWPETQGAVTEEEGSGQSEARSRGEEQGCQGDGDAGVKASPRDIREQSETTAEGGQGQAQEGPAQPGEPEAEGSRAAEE", "experiment": "Rin1-Abl binding inhibitor retest, confirmation, biochemical, TR-FRET (AID 602124)", "conditions": "purified proteins, at 7.35 µM, active compounds read high", "values": [
      {"smiles": "O=C(Nc1ccc(S(=O)(=O)Nc2ncccn2)cc1)c1cncc(Br)c1", "inhibition": "1.84%"},
      {"smiles": "Cc1c(CC(=O)N2CCN(C(=O)C3COc4ccccc4O3)CC2)c(=O)oc2c(O)c(O)ccc12", "note": "(stereo unspecified)", "inhibition": "8.45% (active)"},
      {"smiles": "O=c1c2c(nc3n1CCCCC3)sc1c(O)cccc12", "inhibition": "14.5% (active)"},
      {"smiles": "O=c1ccc2c(-c3ccccc3S(=O)(=O)O)c3ccc(O)c(O)c3oc-2c1O", "inhibition": "67% (active)"},
      {"smiles": "CCCn1c(N)c(C(=O)CSc2nnc(-c3cccnc3)n2-c2ccc(C)cc2C)c(=O)[nH]c1=O", "inhibition": "13.8% (active)"},
      {"smiles": "C=C1c2c(Cl)ccc(O)c2C(O)=C2C(=O)[C@]3(O)C(O)=C(C(N)=O)C(=O)[C@@H](N(C)C)[C@@H]3[C@@H](O)C12", "note": "(stereo partly specified)", "inhibition": "13.9% (active)"},
      {"smiles": "CC(C)CNS(=O)(=O)c1ccc(C(=O)Nc2ccc3c(c2)OCO3)cc1", "inhibition": "-0.58%"},
      {"smiles": "Cc1ccc(C(NC(=O)C2CCN(CCOc3ccc(Cl)cc3Cl)CC2)c2ccccn2)cc1", "note": "(stereo unspecified)", "inhibition": "0.23%"},
      {"smiles": "O=C(NNc1c2ccccc2nc2ccccc12)c1cc2ccccc2cc1O", "inhibition": "1.57%"},
      {"smiles": "O=C(CC1SCCNC1=O)Nc1ccc(Cl)cc1", "note": "(stereo unspecified)", "inhibition": "12.1% (active)"},
      {"smiles": "Nc1cc(=O)c2[nH]cnc2[nH]1", "inhibition": "18.1% (active)"},
      {"smiles": "CCc1cc2c(N3CCN(c4nnc(CC)s4)CC3)ncnc2s1", "inhibition": "4.08%"},
      {"smiles": "CN(C(=O)c1ccc(NC(=O)Cc2cccc(NC(=O)C3CCN(C(=O)c4ccccc4)CC3)c2)cc1)C1CC1", "inhibition": "26% (active)"},
      {"smiles": "Oc1c(CN2CCN(c3ccc(F)cc3)CC2)cc(Cl)c2cccnc12", "inhibition": "-0.1%"},
      {"smiles": "NS(=O)(=O)c1ccc(CCNC(=O)Nc2ccc(Cl)cc2)cc1", "inhibition": "-1.53%"},
      {"smiles": "CN(CC(=O)Nc1ccc(F)cc1)CC(=O)Nc1ccc(Cl)c(S(=O)(=O)N2CCOCC2)c1", "inhibition": "0.32%"},
      {"smiles": "C[C@@H]1CN([C@H](C)CO)S(=O)(=O)c2ccc(C#C[C@@H](C)O)cc2O[C@@H]1CN(C)Cc1ccc(-c2ccccc2)cc1", "inhibition": "32.5% (active)"},
      {"smiles": "Cc1nn(-c2ncc(C(F)(F)F)cc2Cl)c(=O)n1-c1ccccc1", "inhibition": "-0.89%"},
      {"smiles": "Nc1nc2n(n1)C(c1ccco1)CC(c1ccc(Cl)c(Cl)c1)N2", "note": "(stereo unspecified)", "inhibition": "0.66%"},
      {"smiles": "C#CCOCCOCCOCCNc1nc(N2CCN(C(=O)C(Cc3ccc(O)cc3)n3cc(C(N)CC(C)C)nn3)CC2)nc(N2CCN(C(=O)C(Cc3ccc(O)cc3)n3cc(C(N)C(C)CC)nn3)CC2)n1", "note": "(stereo unspecified)", "inhibition": "13.9% (active)"},
      {"smiles": "CN(C)c1ccc(N/C=C/C(=O)C(F)(F)F)cc1", "inhibition": "-4.29%"},
      {"smiles": "CCOC(=O)N1CCN(C(=O)C2CCCN(c3ncnc4c3sc3cccc(F)c34)C2)CC1", "note": "(stereo unspecified)", "inhibition": "9.09% (active)"},
      {"smiles": "Cc1cccc(N(C)C(=O)CN2C(=O)COc3ccc(S(=O)(=O)N4CCCCCC4)cc32)c1", "inhibition": "7.15% (active)"},
      {"smiles": "CCOc1ccc(CNC(=O)C2CCCN(c3nnc(C)c4c(C)n(-c5ccccc5)nc34)C2)cc1", "note": "(stereo unspecified)", "inhibition": "12.6% (active)"},
      {"smiles": "COc1ccc(CNC(=O)c2cc(C(=O)C3CC3)c[nH]2)cc1", "inhibition": "1.47%"},
      {"smiles": "CSc1ncnc2c1ncn2CC(=O)C1CCC2C3CCC4=CC(=O)CCC4(C)C3CCC12C", "note": "(stereo unspecified)", "inhibition": "11.9% (active)"},
      {"smiles": "CCOc1ccc(S(=O)(=O)N2CCCCC2)cc1NC(=O)CN1CCCC1c1cccs1", "note": "(stereo unspecified)", "inhibition": "0.05%"},
      {"smiles": "C=CCn1cc(C(=O)NCc2ccc(Cl)cc2)c(=O)c2cc(S(=O)(=O)N(CC)CC)ccc21", "inhibition": "0.48%"},
      {"smiles": "Cc1ccc(-n2c(SCC(=O)NCc3ccc4c(c3)OCO4)nnc2-c2cccnc2)c(C)c1", "inhibition": "12.5% (active)"},
      {"smiles": "C=CCn1c2ccccc2c2nnc(SCc3[nH]c(=O)[nH]c3C(=O)CCCCC(=O)OCC)nc21", "inhibition": "71.5% (active)"},
      {"smiles": "CC(CCO)Nc1nc2c([nH]1)c(=O)n(C)c(=O)n2C", "note": "(stereo unspecified)", "inhibition": "1.44%"}
    ]}
  ]
}
